Potency and affinity values are given separately. Values without a mark were called inactive. No rule for the calls is given here.
Assay: HEK293 cell cytotoxicity, dose response, cytotoxicity control, plate reader, cherry-picked samples (AID 743446)
Settings: hits give low values; at 26 µM unless noted

Row | Structure (SMILES) | max activity
1 | COc1ccc(-c2cc(C)nc3c(-c4ccccc4)cnn23)cc1 | -10.2%
2 | COc1ccc(C(=O)CN2C(=O)c3ccccc3S2(=O)=O)cc1 | -13.3% [at 0.05 µM]
3 | Cc1cc(C(=O)CN2C(=O)c3ccccc3S2(=O)=O)c(C)n1C(C)C | -20.6% [at 3 µM]
4 | CC(=O)Nc1cccc(-c2ccnc3c2CC(C(=O)NCc2cccnc2)O3)c1 (stereo not given) | 0% [setting not given]
5 | Cc1cc(-c2ccccc2)n2ncc(-c3ccccc3)c2n1 | 19.9% [at 0.8 µM]
6 | O=C(Cc1ccccc1Cl)Nc1cccnc1 | 17.2% [at 0.1 µM]
7 | COCCOc1cc(NCc2ccccc2)c2ncn(C(C)C)c2c1 | -9.83% [at 0.1 µM]
8 | CC(C)c1nnc(NC(=O)c2ccc3c(c2)OCO3)s1 | 30.9% [at 0.38 µM]
9 | C[C@@H]1CN([C@H](C)CO)C(=O)c2cc(NC(=O)Nc3cccc4ccccc34)ccc2O[C@@H]1CN(C)C(=O)Nc1ccccc1 | 29.1% [at 0.8 µM]
10 | C[C@H]1CN([C@@H](C)CO)C(=O)c2cccc(NC(=O)NC3CCCCC3)c2O[C@@H]1CN(C)Cc1ccc(C(F)(F)F)cc1 | 27.3% [at 12 µM]
11 | Cn1cnc(S(=O)(=O)N2C[C@@H](O)COC[C@H]3O[C@H](CC(=O)NC4CCCC4)CC[C@@H]32)c1 | 13.5% [at 0.38 µM]
12 | O=C(CN1CCOc2ccccc21)NCc1ccc(F)cc1 | 16.4% [at 6 µM]
13 | Cc1ccc(NC(=O)c2sc3ccccc3c2Cl)nc1 | 24.8% [at 12 µM]
14 | COc1ccc(Cl)cc1C(=O)Nc1nc2ccccc2[nH]1 | 69.4% [at 0.195 µM]
15 | O=C(Nc1cccc(C(=O)O)c1)Nc1ccc2c(c1)OCO2 | -18.7% [at 0.195 µM]
16 | COc1ccc(-c2cc3nc(CCl)[nH]c(=O)c3s2)cc1 | -60.9%
17 | CSc1ccc(NC(=O)Nc2cc(C)ccn2)cc1 | 12.9% [at 0.05 µM]
18 | COCCCNc1ccn2nc(-c3ccccc3)cc2n1 | 42.6% [at 12 µM]

Row | Structure (SMILES) | max activity
19 | O=C(NCCc1ccccc1)c1ccc2c(c1)OCCO2 | 15.3% [at 0.195 µM]
20 | COc1ccccc1C=NNC(=O)c1ccncc1 | 20.7%
21 | CO[C@H]1CN(C)C(=O)c2ccc(NC(=O)c3ccc(-c4ccccc4)cc3)cc2OC[C@@H](C)NC[C@@H]1C | 20.6% [at 0.8 µM]
22 | Nc1ccc(-c2nc3ccc(N)cc3s2)cc1 | 53.7%
23 | COc1ccccc1N/C=C/c1onc(C)c1[N+](=O)[O-] | -8.08% [at 0.8 µM]
24 | Cc1cc(-c2nc3cc(F)ccc3s2)ccc1N | 28.1% [at 1.6 µM]
25 | COc1ccc2[nH]c3c(c2c1)CCN1C(=O)N([C@@H](C)C(=O)NCc2ccc(C)cc2)C(=O)[C@]31C | -9.06% [at 6 µM]
26 | Cc1ccc(-c2cc(C(=O)N(C)Cc3cnn(C)c3C)c3cc(Br)ccc3n2)cc1 | -9.48%
27 | O=C(NCCc1ccc(Cl)cc1)c1ccc2c(c1)OCCO2 | 19.7% [at 0.8 µM]
28 | O=C(Cc1ccncc1)NCC[C@H]1CC[C@H](NC(=O)C2CCCC2)[C@H](CO)O1 | 13.9% [at 0.1 µM]
29 | C[C@H]1CCCCO[C@H](CN(C)C(=O)Nc2cccc3ccccc23)[C@@H](C)CN([C@@H](C)CO)C(=O)c2cc(NS(=O)(=O)c3cn(C)cn3)ccc2O1 | 21.9% [at 0.05 µM]
30 | Cc1ccc(S(=O)(=O)N2CCCc3nc(-c4ccc(F)cc4)ccc32)cc1 | 43.2% [at 12 µM]
31 | CCOC(=O)c1sc(NC(=O)Nc2ccccc2F)nc1C | -21.8% [at 0.05 µM]
32 | Cc1cc(C(=O)COC(=O)C2CC2)c(C)n1-c1ccc(F)cc1 | 9.72% [at 12 µM]
33 | O=C(C[C@H]1C=C[C@@H](NC(=O)C2CCC2)[C@H](CO)O1)NCCCN1CCOCC1 | -15.9% [at 1.6 µM]
34 | Cc1ccc(Nc2nc(-c3ccccc3)cs2)nc1 | -17.9% [at 0.05 µM]
35 | CC(=O)c1c(C)[nH]c(C(=O)CN2C(=O)NC(C)(c3ccc(C)cc3)C2=O)c1C (stereo not given) | 39.5%

— PubChem BioAssay AID743446 (Broad Institute, 2014)
